Consider `Nc1nccc(-c2c(-c3ccc(F)cc3)ncn2CCCN2CCOCC2)n1` [SB-216385], for which, in the assay on MAP2K4, the Kinases covered result is recorded as “MAP2K4”. Turning to `CN(C)C/C=C/C(=O)Nc1ccc(C(=O)Nc2cccc(Nc3ncc(Cl)c(-c4c[nH]c5ccccc45)n3)c2)cc1` [THZ1], the Kinases covered result with MAP3K11 is “MAP3K11”. Take `CCn1c(-c2nonc2N)nc2ccccc21` [SB-693162]: the Kinases covered entry in the assay with MAP3K19 was “MAP3K19”.

`Cc1cccc(CC(=O)N2CCc3c2ccc(-c2cn(C)c4ncnc(N)c24)c3F)n1` [GSK2656157]: the Kinases covered result with MAP3K2 is on record as “MAP3K2”. For `CC(C)(C)c1ccc(C(=O)Nc2cn3cc(-c4cccnc4)ccc3n2)cc1` [TPKI-58], the Kinases covered entry in the assay with MAP3K5 is recorded as “MAP3K5”.

For `Cc1cc(-c2ccc3c(c2)CC[C@@H](N[C@@H](C)c2ccccc2)C3)cnc1N` [GW412617], in the assay on MAP4K2, the Kinases covered result is “MAP4K2”. As to `Cl.O=C1Nc2ccc(-c3cccnc3)cc2C1=Cc1cc(Br)c(O)c(Br)c1` [GW429374A], in the assay with MAP4K4, the Kinases covered result was “MAP4K4”. For `COCCNC(=O)c1ccc(-c2cc(C(=O)NC3CC3)cc(F)c2C)cc1` [GW868318], the Kinases covered entry with MAPK11 is given as “MAPK11”. On to `Cc1ccc(C(=O)NCC(N)=O)cc1-n1c(C)cc(OCc2ccc(F)cc2F)c(Br)c1=O` [PFE-PKIS 1], for which the Kinases covered result with MAPK11 was “MAPK11”.

For the origin of these results see PMC7826789 (International Journal of Molecular Sciences, 2021).
